PubChem BioAssay (NCATS)
Records with an inconclusive call do not appear. Values without a mark were called inactive. Active and inactive are the calls of the source. Calls come from the whole dose curve.

Assays:
[1] = target: Bile acid receptor (Homo sapiens) (UniProt Q96RI1); test: qHTS assay for small molecule agonists of farnesoid X receptor signaling (AID 588527); settings: HEK293T FXR-UAS-bla, beta-lactamase ratio, 16 h; activation: stronger effect = higher value;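 note: series mostly up to about 77 µM; 0% = vehicle basal and 100% = reference agonist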
Method in brief: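 FXR-UAS-bla HEK293T cells (10% dialyzed FBS) preincubated 5-7 h at 37 C, then compounds at up to 92 uM for 16 h at 37 C. CCF4 beta-lactamase read-out after 2 h RT. Normalized to chenodeoxycholic acid (100 uM) and DMSO; Hill fit gave EC50 and efficacy.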

[2] = target: Peroxisome proliferator-activated receptor delta (Homo sapiens) (UniProt Q03181); test: qHTS assay for small molecule agonists of peroxisome proliferator-activated receptor delta signaling (AID 588534);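 note: 0% = DMSO basal wells and 100% = positive control agonist at 10 µM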
Method in brief: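 Reporter cells were plated and held 5 hrs at 37 C before compounds were added. After 18 hrs at 37 C, CCF4 dye was loaded for 2 hrs at RT and fluorescence measured.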

Sequence of Bile acid receptor (Homo sapiens) (Q96RI1 whole entry, looked up): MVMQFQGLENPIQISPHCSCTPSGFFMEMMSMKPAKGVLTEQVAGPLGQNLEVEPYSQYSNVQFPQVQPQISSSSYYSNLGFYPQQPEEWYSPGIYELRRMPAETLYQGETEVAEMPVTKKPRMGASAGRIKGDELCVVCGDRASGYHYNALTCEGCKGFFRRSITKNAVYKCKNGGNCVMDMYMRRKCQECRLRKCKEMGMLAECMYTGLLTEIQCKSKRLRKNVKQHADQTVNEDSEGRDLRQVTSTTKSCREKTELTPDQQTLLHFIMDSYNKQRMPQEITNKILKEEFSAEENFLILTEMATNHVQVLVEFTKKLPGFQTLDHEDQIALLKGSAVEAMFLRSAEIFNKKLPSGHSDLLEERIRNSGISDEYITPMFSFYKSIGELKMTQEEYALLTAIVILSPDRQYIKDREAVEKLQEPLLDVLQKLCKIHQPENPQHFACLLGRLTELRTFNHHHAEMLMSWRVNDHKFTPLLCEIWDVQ
Sequence of Peroxisome proliferator-activated receptor delta (Homo sapiens) (Q03181 whole entry, looked up): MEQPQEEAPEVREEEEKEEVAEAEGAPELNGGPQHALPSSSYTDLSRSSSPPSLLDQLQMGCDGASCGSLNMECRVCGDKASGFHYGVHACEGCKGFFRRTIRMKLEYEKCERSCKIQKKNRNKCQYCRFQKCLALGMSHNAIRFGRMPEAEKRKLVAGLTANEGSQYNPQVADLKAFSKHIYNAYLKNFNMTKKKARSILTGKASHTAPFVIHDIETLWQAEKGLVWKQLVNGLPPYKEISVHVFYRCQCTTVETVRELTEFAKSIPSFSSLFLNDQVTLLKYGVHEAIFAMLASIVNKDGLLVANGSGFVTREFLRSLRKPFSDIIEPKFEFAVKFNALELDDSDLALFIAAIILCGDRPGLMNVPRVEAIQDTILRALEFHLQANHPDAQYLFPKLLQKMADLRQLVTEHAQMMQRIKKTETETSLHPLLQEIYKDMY

Structure (SMILES)	activation [1] [%]	outcome [2]
COc1ccc(N)c(C)c1	-1.77	inactive
CCc1c(C(=O)O)c(=O)cnn1-c1ccc(Cl)cc1	1.28	inactive
CC(=O)c1cccc([N+](=O)[O-])c1	-1.11	inactive
CCCCC	-0.0908	inactive
O=C(O)c1ccc(Cl)cc1Cl	-2.47	inactive
Cl[Si](Cl)(c1ccccc1)c1ccccc1	3.41	inactive
COc1cc(Cl)c(OC)cc1N	-0.889	inactive
FC(F)(F)c1cccc(Cl)c1	-1.67	inactive
Cc1c(C(=O)O)cccc1[N+](=O)[O-]	-2.92	inactive
C=C(C)C(=O)OCC(CC)(COC(=O)C(=C)C)COC(=O)C(=C)C	-1.88	inactive
CC(C)C(=O)OCC(C)(C)C(O)C(C)C (stereo not drawn)	-0.406	inactive
CO[Si](CCCOCC1CO1)(OC)OC (stereo not drawn)	-0.427	inactive
CCNc1cc(O)ccc1C	2	inactive
Nc1cc(Cl)nc(C(=O)O)c1Cl	-2.93	inactive
CCCCCCCCCCCCCCCO	-2.39	inactive
Nc1ccc(N=Nc2ccccc2)c(N)c1	-2.91	inactive
Nc1ccccc1[N+](=O)[O-]	-3.44	inactive
C=CC(=O)OCCCCCCOC(=O)C=C	-0.189	inactive
Cc1ccc(C)c(N)c1	-1.33	inactive
CCOCCOCCOC(C)=O	-3.45	inactive
C=CCCCCCCC=C	-0.711	inactive
C(=C/c1ccccc1)/c1ccccc1	-2.54	inactive
CCCC/C=C\CCCCCCCCO	-5.44	inactive
CCC(=O)C1C(=O)CC(C(=O)O)CC1=O (stereo not drawn)	-1.69	inactive
